This is a sample that favours compounds with a hit; in the whole collection about 11% have one here.
IMPase cell inh: IMPase inhibition in cells | inhibition (IP1 accumulation), % at 46.1 µM | 120,000 tested, under 10 active | CHO-M1 cells, IP1 accumulation, HTRF TR-FRET ratio; active means well fitted curve in the direction sought with a large enough effect in the signal ratio, not every such curve was filed as active; inconclusive means small, poorly fitted or top-dose-only effect, or a change in a side signal; inactive means no such curve, though single readings can be large or run the other way; the % refers to the signal ratio;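 further: cells stimulated with carbachol in lithium chloride buffer; higher means more IMPase inhibition seen as more IP1 and lower FRET ratio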
Target sequence (P97697 whole entry, looked up): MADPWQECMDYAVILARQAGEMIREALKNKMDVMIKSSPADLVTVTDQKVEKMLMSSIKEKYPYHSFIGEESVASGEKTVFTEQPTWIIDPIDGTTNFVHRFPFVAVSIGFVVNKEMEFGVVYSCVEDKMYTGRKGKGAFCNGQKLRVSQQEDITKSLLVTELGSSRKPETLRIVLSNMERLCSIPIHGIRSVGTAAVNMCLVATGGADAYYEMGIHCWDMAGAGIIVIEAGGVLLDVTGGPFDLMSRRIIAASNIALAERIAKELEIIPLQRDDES
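In this qHTS, compounds (final up to 46 uM) act on CHO-M1 cells that are then activated through the M1 receptor with carbachol, in pH 7.4 buffer containing 50 mM LiCl, for 30 min. IP1 accumulation is quantified by the IP-One immunoassay.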
NPSR antagonist: neuropeptide S receptor (human) antagonism, cAMP; actives 1% (n = 220,000); CHO-NPSR cells, cAMP TR-FRET, antagonist mode; Potency, µM (highest dose often 38.3 µM), usual class: inhibitors; Q6W5P4; active means well fitted curve in the direction sought with a large enough effect; inconclusive means small, poorly fitted or top-dose-only effect, or another doubt; inactive means no such curve, though single readings can be large; an effect the other way counts as inactive or inconclusive; further: nearly all actives have a fitted effect of over 50% in size
PNC assembly inh: perinucleolar compartment assembly inhibition; PC3M PTB-GFP, PNC prevalence imaging, 16 h; stronger effect = lower value; activity change (PNC), negative = inhibition, % at 10 µM; actives 3.1% (n = 140,000);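 active means readout at or below -70, meaning at least 70% loss of cells showing the perinucleolar compartment, a nuclear body marking cancer cells; inconclusive means readout between -30 and a set limit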
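PC3M cells stably expressing PTB-GFP, 750–1000 cells/well, treated 16 h at 37 °C with compound (23 nl of library stock), in duplicate. After paraformaldehyde fixation and Hoechst stain, imaged at 20x; PNC prevalence scored by image analysis.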
HPGD block: HPGD (human) dehydrogenase inhibition. P15428. purified HPGD, NADH fluorescence kinetic, PGE2 substrate. Potency, µM, most hits filed as inhibitors. actives 4.3% (n = 150,000). AID 894
Target sequence (P15428 whole entry, looked up): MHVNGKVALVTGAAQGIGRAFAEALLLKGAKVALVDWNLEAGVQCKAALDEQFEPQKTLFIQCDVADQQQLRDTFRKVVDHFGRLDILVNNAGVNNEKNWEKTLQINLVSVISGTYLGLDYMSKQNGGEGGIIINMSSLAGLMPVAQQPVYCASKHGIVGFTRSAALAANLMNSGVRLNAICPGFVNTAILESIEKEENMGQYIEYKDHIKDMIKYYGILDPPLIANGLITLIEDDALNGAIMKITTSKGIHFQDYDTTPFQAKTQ
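20 nM HPGD preincubated 15 min at room temperature with compound in 50 mM Tris-HCl pH 8, 0.01% Tween 20. Started with 1 mM NAD+ and 30 uM prostaglandin E2; NADH fluorescence (360/450 nm) read 5 times over 30-s intervals, last minus first.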
ALDH1A1 block: blocks purified human ALDH1A1 activity; P00352; Purified ALDH1A1, NADH fluorescence, propionaldehyde substrate; Potency, µM (series often up to 75.3 µM), usual class: inhibitors; actives 7.3% (n = 220,000); AID 1030
IMPase Li inh: IMPase inhibition in cells with lithium potentiation | CHO-M1 cells, IP1 TR-FRET (IP-One), carbachol + lithium | Potency, µM (titrated, usually from 59.4 µM), hits mostly inhibitors | actives 0.35% (n = 210,000); active means well fitted curve in the direction sought with a large enough effect; inconclusive means small, poorly fitted or top-dose-only effect, or another doubt; inactive means no such curve, though single readings can be large; an effect the other way counts as inactive or inconclusive;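 further: IP1 builds up when IMPase is blocked and the TR-FRET signal falls; nearly all actives have a fitted effect of over 50% in size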
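Lithium-sensitised IP1 accumulation assay; M1-expressing CHO cells treated 30 min at 37C with compound. Competitive antibody detection by time-resolved FRET followed a 10 min room-temperature lysis step.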
Each line names hits and unclear results; the compound was inactive in the other large screens. Unless noted, the call rests on the fitted dose curve; in most records, active means well fitted inhibition curve with a large enough effect (not every such curve was filed as active); inconclusive means small, poorly fitted or top-dose-only effect, or another doubt; inactive means no such curve, though single readings can be large or run the other way.

Cc1cccc(C)c1Nc1nnc(SCc2nc3ccccc3c(=O)[nH]2)s1	PNC assembly inh -118 (no result: IMPase cell inh)
COc1ccc2[nH]cc(CCNc3ncncc3-c3cccc(NS(C)(=O)=O)c3)c2c1	none (no result: IMPase cell inh, NPSR antagonist, PNC assembly inh, HPGD block)
Cc1ccc(C(=O)C2=C(O)C(=O)N(c3ncccn3)C2c2cccc(Cl)c2)o1 (stereo not drawn)	IMPase cell inh inconclusive, ALDH1A1 block 13µM, IMPase Li inh inconclusive
c1ccc(OCc2nn3c(-c4ccccn4)nnc3s2)cc1	none
CCOc1ccc(CCNC(=O)c2[nH]c(C)c(C(C)=O)c2C)cc1OCC	none (no result: IMPase cell inh, PNC assembly inh, HPGD block)
COc1ccccc1C(=O)OCCN1CCOCC1	PNC assembly inh inconclusive
CN(C)CCCN(C(=O)c1ccc(S(=O)(=O)N(C)C)cc1)c1nc2cc3c(cc2s1)OCO3	none (no result: IMPase cell inh, PNC assembly inh, HPGD block)
COc1cccc(CNC(=O)C2CCC(CNS(=O)(=O)c3cccc4nsnc34)CC2)c1 (stereo not drawn)	PNC assembly inh -106, ALDH1A1 block 20µM
Cc1nc(=S)c2ccccc2[nH]1	ALDH1A1 block 7.1µM
COc1ccc(C(=S)N2CCCCCC2)cc1	PNC assembly inh inconclusive, HPGD block 15.8µM, ALDH1A1 block inconclusive
CCCCC1CCC(c2nc(-c3cccnc3)no2)CC1 (stereo not drawn)	none
COc1cc(C2Nc3c(F)cccc3C3C=CCC32)cc(Br)c1OC (stereo not drawn)	ALDH1A1 block 25µM (no result: IMPase cell inh, PNC assembly inh, HPGD block)
O=C(COc1ccccc1-c1ccccc1)N/N=C/c1cccc2ccccc12	PNC assembly inh inconclusive, HPGD block inconclusive, ALDH1A1 block inconclusive
CC(=O)c1ccc(Oc2ncnc3sccc23)c(CN2CCOCC2)c1	HPGD block 25µM, ALDH1A1 block inconclusive
CCOC(=O)C1=C(O)C(=O)N(Cc2ccc(C(C)(C)C)cc2)CC1	ALDH1A1 block 14µM (no result: IMPase cell inh, PNC assembly inh, HPGD block)
CC(=O)Nc1ccc(S(=O)(=O)NCCSCc2ccccc2Cl)cc1	PNC assembly inh inconclusive, ALDH1A1 block inconclusive (no result: IMPase cell inh)
O=Cc1ccccc1OS(=O)(=O)c1ccccc1	ALDH1A1 block 13µM
CN(C)CCCOC1C(C(O)CO)OC2OC(C)(C)O[C@@H]21 (stereo partly drawn)	none (no result: IMPase cell inh, NPSR antagonist, PNC assembly inh)
Cc1ccccc1Cn1c(CN2CCc3ccccc3C2)nc2c1c(=O)n(C)c(=O)n2C	ALDH1A1 block 32µM
Cc1ccc(C2C(C(=O)c3sc(C)nc3C)=C(O)C(=O)N2CCN(C)C)o1 (stereo not drawn)	ALDH1A1 block inconclusive
O=C(O)CC1S/C(=N/N=C/c2ccc(-c3ccc(Cl)cc3[N+](=O)[O-])o2)NC1=O (stereo not drawn)	HPGD block 8.91µM, ALDH1A1 block 22.4µM
O=C(NCC1CCCO1)c1onc(CSc2ccccc2)c1C(=O)O (stereo not drawn)	none
COCCN(C(=O)CCc1ccc(OC)cc1)c1nnc(-c2ccncc2)s1	ALDH1A1 block 22µM (no result: IMPase cell inh, PNC assembly inh, HPGD block)
CC(=O)c1cccc(N(CC(=O)N2CCOCC2)S(C)(=O)=O)c1	ALDH1A1 block inconclusive
Cc1nc(SCC(=O)NNC(=O)c2cccs2)[nH]c(=O)c1C	none (no result: IMPase cell inh, PNC assembly inh, HPGD block)
O=C(/C=C/Nc1cccc([N+](=O)[O-])c1)c1cccs1	ALDH1A1 block 14µM
CC(Sc1ncnc2ccccc12)C(=O)Nc1ccc2c(c1)OCO2 (stereo not drawn)	PNC assembly inh inconclusive
CC(Cl)C(=O)Nc1ncc(C(F)(F)F)cc1Cl (stereo not drawn)	ALDH1A1 block 7.08µM
Cc1cc(-n2c(C)cc(C(=O)CCl)c2C)no1	ALDH1A1 block 1µM (no result: IMPase cell inh, PNC assembly inh, HPGD block)
Cc1cc(C(=O)CSc2nnc(NCc3ccccc3)s2)c(C)n1C	HPGD block 17.8µM
Cc1cccc(N2C(=O)C(O)=C(C(=O)c3cccs3)C2c2cccc(Oc3ccccc3)c2)n1 (stereo not drawn)	none (no result: IMPase cell inh, PNC assembly inh, HPGD block, ALDH1A1 block, IMPase Li inh)
O=[N+]([O-])c1ccc(NC(=S)N2CCN(c3ccccc3)CC2)cc1	ALDH1A1 block inconclusive
Cc1ccc(S(=O)(=O)N2CCOCC2)cc1NC(=O)COC(=O)c1n[nH]c(=O)c2ccccc12	none (no result: IMPase cell inh, PNC assembly inh, HPGD block)
N#Cc1c(N2C(=O)C3C4C=CC(C4)C3C2=O)sc2c1CCC2 (stereo not drawn)	ALDH1A1 block 18µM
COc1cc(NC(=O)c2cccs2)c(C(=O)OCC(=O)NC(=O)NCc2ccccc2)cc1OC	NPSR antagonist inconclusive, PNC assembly inh inconclusive, HPGD block inconclusive, ALDH1A1 block inconclusive, IMPase Li inh inconclusive
O=C(CSc1nc2c([nH]c3ccccc32)c(=O)n1-c1ccccc1)N1CCOCC1	PNC assembly inh inconclusive, ALDH1A1 block 2.5µM
COc1ccc(NS(=O)(=O)c2ccc3nc(-c4ccccc4)[nH]c3c2)cc1	none (no result: NPSR antagonist, PNC assembly inh, HPGD block, ALDH1A1 block, IMPase Li inh)
C=CCC1(NC(C)c2ccccc2)CCCCC1 (stereo not drawn)	PNC assembly inh -113.3 (no result: IMPase cell inh)
COc1cc(C)c(C(C)C)cc1S(=O)(=O)N1CCN(C)CC1	ALDH1A1 block 14µM
CCOC(=O)c1nnn(CC(=O)NC(=O)Nc2cccc(CC)c2)c1C(=O)OCC	none (no result: IMPase cell inh, PNC assembly inh, HPGD block)
COc1ccc(C(=O)N2CCC3(CCCN(C(=O)NC(C)C)C3)CC2)cc1	none (no result: IMPase cell inh, NPSR antagonist, PNC assembly inh)
O=C(Nc1cccnc1)c1ccc(COc2ccccc2Cl)o1	HPGD block 14µM
CCS(=O)(=O)Nc1ccc(-c2nnc(SCC(=O)c3ccc(NC(C)=O)c(OC)c3)o2)cc1	HPGD block 0.79µM
Cc1cc(C)n(-c2ccc(Cl)c(C(=O)Nc3ccc(-c4nnc5n4CCCCC5)cc3)n2)n1	HPGD block 1.8µM
CCOC(=S)SCC(=O)N1CCc2cc(OC)ccc2C1C1C(=O)CCCC1=O (stereo not drawn)	PNC assembly inh -99
COCCCNC(=S)NNC(=S)Nc1cccc(Cl)c1	ALDH1A1 block 4.47µM (no result: IMPase cell inh, PNC assembly inh, HPGD block, IMPase Li inh)
O=C(NCCc1ccc(Cl)cc1)C1CCN(S(=O)(=O)c2cccs2)CC1	ALDH1A1 block inconclusive
CC(NC(=O)Cc1ccccc1)c1ccc(F)cc1 (stereo not drawn)	none
O=S(=O)(NCc1cn2ccsc2n1)c1ccc(Oc2ccccc2)cc1	none
CC(NC(=O)CC(O)(C(F)(F)F)C(F)(F)F)c1ccccc1 (stereo not drawn)	PNC assembly inh -88
c1ccc(Nc2nc(N3CCNCC3)nc(N3CCOCC3)n2)cc1	IMPase cell inh inconclusive, PNC assembly inh -100
COc1ccc(-c2c(NC(=O)c3ccco3)n(-c3ccc(C)cc3)nc(C)c2=O)cc1	none (no result: IMPase cell inh, PNC assembly inh, HPGD block, ALDH1A1 block, IMPase Li inh)
O=C(Nc1ncc(Cc2cccc(C(F)(F)F)c2)s1)c1ccc(-c2cccc([N+](=O)[O-])c2)o1	PNC assembly inh inconclusive (no result: HPGD block, IMPase Li inh)

Screens: PubChem BioAssay, National Center for Advancing Translational Sciences (NCATS)
